Compounds with a hit are over-represented: about 2% of the library has one in this group of screens.
MBNL1-CUG inh: qHTS Assay for Inhibitors of MBNL1-poly(CUG) RNA binding; Potency, µM (titrated, usually from 57.5 µM), hits mostly inhibitors; Muscleblind-like protein 1 (Homo sapiens), Q9NR56; TR-FRET MBNL1-His/biotin-(CUG)12 binding, 665/545 ratio; AID 2675, 2010; actives 0.036% (n = 280,000); active = well fitted inhibition curve with a large enough effect in the signal ratio, with a control signal flat, not every such curve was filed as active; inconclusive = small, poorly fitted or top-dose-only effect, or effect the other way, or a change in a side signal; inactive = no such curve, though single readings can be large or run the other way; the % refers to the signal ratio
Target sequence (Q9NR56 whole entry, looked up): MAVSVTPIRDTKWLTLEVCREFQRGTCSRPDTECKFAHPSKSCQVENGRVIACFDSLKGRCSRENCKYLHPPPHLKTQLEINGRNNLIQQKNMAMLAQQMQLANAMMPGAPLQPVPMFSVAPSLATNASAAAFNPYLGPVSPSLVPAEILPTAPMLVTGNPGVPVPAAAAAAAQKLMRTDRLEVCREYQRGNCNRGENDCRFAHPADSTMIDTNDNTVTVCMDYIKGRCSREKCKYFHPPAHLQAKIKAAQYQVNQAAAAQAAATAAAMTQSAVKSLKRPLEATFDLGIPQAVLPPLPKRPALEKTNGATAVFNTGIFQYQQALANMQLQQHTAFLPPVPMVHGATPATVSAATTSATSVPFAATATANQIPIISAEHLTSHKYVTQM
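MBNL1-His + Biotin-(CUG)12, cpd titration 92 nM–58 uM; Tb anti-His Ab 0.055 ng/ul, SA-XL665 5 nM (final); 60 min RT; ratiometric 665/545 nm, Ex 340 nm; normalized to buffer and full-complex controls.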
aSyn rescue: qHTS of alpha-syn Inhibitors; Yeast expressing alpha-synuclein, growth rescue, BacTiter-Glo, 24 h; Potency, µM (titrated, usually from 46.1 µM), hits mostly activators; actives 0.14% (n = 370,000); AID 652106, 2013; also: nearly all actives have a fitted effect of over 65% in size
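Galactose-induced alpha-syn yeast (OD600=0.02, raffinose-pregrown) + pinned cpd, 24 hr, 30 deg C; growth by BacTiter-Glo luminescence. Growth restoration scores as activation.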
GRP78 ERSR act: qHTS for Inducers of the Endoplasmic Reticulum Stress Response (ERSR) in Human Glioma: qHTS; U87-MG GRP78 promoter luciferase reporter, 16 h; Potency, µM, usual class: activators; actives 0.02% (n = 420,000); AID 602332, 2012; also: series mostly up to about 76 µM; nearly all actives have a fitted effect of over 35% in size
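Stably transfected U87-MG human glioma cells carrying a GRP78-based luminescent sensor were seeded at 1000 cells/well, pin-dosed with compounds and incubated 16 h. Luciferase reagent was then added, and end-point luminescence was read after 10 min at room temperature.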
FUS suppressor: qHTS for Suppressors of FUS Proteinopathy: Primary screen using FUS-linked yeast assay; actives 0.24% (n = 390,000); S. cerevisiae FUS-expressing, growth rescue, OD600, 24 h; Potency, µM (series often up to 76.6 µM), usual class: activators; AID 1347120, 2019; also: nearly all actives have a fitted effect of over 55% in size
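Yeast expressing FUS under galactose induction, OD 0.005 in 2% galactose medium; compounds in a dilution series, 24 h at 30C. Growth rescue by absorbance at 600 nm; CP55940 positive control, DMSO negative.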
Abeta yeast res: qHTS for compounds that reverse cellular toxicity of Amyloid beta (A-beta) peptide in yeast: Primary Screen; yeast expressing A-beta42, growth rescue, OD600, 48 h; response scale: 0% DMSO, 100% iron-clioquinol control; Potency, µM (highest dose often 46.1 µM), hits mostly activators; actives 0.063% (n = 410,000); AID 1347071, 2019; also: nearly all actives have a fitted effect of over 55% in size
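Yeast growth medium received pinned compounds, then yeast cells expressing toxic A-beta were added; plates incubated at 30 C for 48 hr. Growth read as absorbance at 600 nm, normalized to DMSO and equimolar FeCl3 plus clioquinol controls.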
TDP43 rescue: qHTS of TDP-43 Inhibitors | actives 1.8% (n = 410,000) | Potency, µM (series often up to 46.1 µM), hits mostly activators | AID 652104, 2013 | TDP-43 expressing yeast growth rescue, BacTiter-Glo, 24 h; also: nearly all actives have a fitted effect of over 50% in size
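Luminescence from BacTiter-Glo reports growth of TDP-43-expressing yeast after 24 hr at 30 deg C with compound. Cells were raffinose-pregrown to mid-log, then seeded in galactose medium at OD600=0.02.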
Hits are given with their value; – = inactive; ? = inconclusive; · = no result given; [ ] = another dose, or the depositor's remark. Unless noted, calls follow the shape of the dose curve; as a rule, active = well fitted curve in the direction sought with a large enough effect; inconclusive = small, poorly fitted or top-dose-only effect, or another doubt; inactive = no such curve, though single readings can be large; an effect the other way counts as inactive or inconclusive.

SMILES	MBNL1-CUG inh	aSyn rescue	GRP78 ERSR act	FUS suppressor	Abeta yeast res	TDP43 rescue
COc1ccc(OC)c(-c2cc(Cl)c3c(c2)CC(CNC(=O)c2cccnc2SC)O3)c1 (configuration not stated)	·	·	–	·	·	·
CO/N=C/c1ccc(Sc2ccccc2N)c([N+](=O)[O-])c1	?	–	–	–	?	20µM
Cc1ccc(Nc2ncc(C(=O)N3CCN(c4ccc(F)cc4)CC3)c3ccccc23)cc1Cl	·	·	–	–	–	12.6µM
CCCc1cc(C(=O)Nc2ccc(C(=O)c3ccc(F)cc3)cc2)n(C)n1	–	–	–	?	–	?
O=C1NC(=O)C(Cc2ccccc2)(C2CCN(Cc3cccn3-c3cccnc3)CC2)N1 (configuration not stated)	·	·	–	·	·	·
COc1ccc(-c2oc3ccccc3c2C(=O)Oc2ccccc2)cc1	–	–	–	–	–	3.5µM
COc1cccc(/C=C/C(=O)Nc2ccc3nc(N4CCN(C)CC4)cc(C)c3c2)c1OC	·	·	–	–	–	–
Cc1ccc(Nc2nc3ccccc3s2)c(C)c1	–	–	–	–	–	25.1µM
O=C(Nc1cccc(C(F)(F)F)c1)OCCCN1CCC2(CCC(c3ccccc3)CC2)C1=O (configuration not stated)	·	·	·	–	·	·
COc1ccc(Cl)cc1C(=O)NCCS(=O)(=O)N1CCN(c2ccccc2F)CC1	–	–	–	–	–	?
O=C(CN1CCN(Cc2ccccc2)CC1)N/N=C\c1ccccc1[N+](=O)[O-]	·	·	·	–	·	·
Cc1ccc(S(=O)(=O)N2CCCC2C(=O)N2CCc3ccccc3C2)cc1C (configuration not stated)	·	·	·	–	·	·
COc1ccc(NC(=O)c2sccc2-n2cccc2)cc1	–	–	–	–	–	13µM
COc1cccc(CNc2ccccc2O)c1OCc1ccccc1F	–	–	–	20µM	–	–
CC(C)OCc1cc(CN2CCN(c3cccc(C(F)(F)F)c3)CC2)c(O)c2ncccc12	·	·	–	–	–	–
Cc1cc(Sc2ncnc(N)c2[N+](=O)[O-])ncn1	?	–	–	–	–	22.4µM
O=C(NCC1CCCO1)c1ccc(COc2ccccc2Br)cc1 (configuration not stated)	–[11.5 µM]	–	–	–	–	13µM
Nc1c(-c2ccccc2)cnn1-c1cccc([N+](=O)[O-])c1	?	–	–	–	–	20µM
O=C(CSc1nc(O)cc(=O)n1-c1ccccc1)Nc1ccc(Br)cn1	–	–	–	28µM	–	·
Nc1ccc2nc(-c3cccc(-c4nc5ccc(N)cc5[nH]4)c3)[nH]c2c1	–	–	–	–	?	14.1µM
O=C(CCc1ccccc1)N[C@H]1[C@H](OC(=O)c2cnccn2)CCC[C@]12C(=O)N(Cc1ccccc1)c1ccccc12	·	·	·	–	·	·
COC(=O)C1CCN(Cc2ccc3c(c2)CN(C(=O)c2ccnn2C)CCO3)CC1	·	·	–	·	·	·
Cc1oc(-c2ccccc2NC(=O)C2CCCO2)nc1CNC(=O)c1cc(Cl)ccc1F (configuration not stated)	·	·	–	·	·	·
COc1ccc2c(c1)CCc1cnc(-n3ncc(C(=O)NCCCN4CCOCC4)c3C)nc1-2	·	·	–	·	·	·
COc1ccccc1N1CCN(c2nc(CNC(=O)c3cc(C)oc3C)nc3ccccc23)CC1	·	·	–	·	·	·
SMILES	MBNL1-CUG inh	aSyn rescue	GRP78 ERSR act	FUS suppressor	Abeta yeast res	TDP43 rescue
CC1=NNC(=O)C1CC(=O)N/N=C/C(Br)=C/c1ccccc1 (configuration not stated)	?	–	–	–	–	14µM
O=C(/C=C/c1cccc(Cl)c1)NCc1cccs1	–	–	–	–	–	17.8µM
CCCc1nc(SCC(=O)c2ccccc2)c2c(=O)n(C)c(=O)n(C)c2n1	–	?	–	–	–	14.1µM
COc1ccc(N2C(=O)N3[C@H](c4ccc(Cl)cc4)[C@@H]4C(=O)N(C5CCCCC5)C(=O)[C@@H]4[C@]3(C)C2=O)cc1	–	–	–	28µM	–	–
Cc1ccccc1NC(=O)c1ccc(F)c(S(=O)(=O)N(C)C2CCCCC2)c1	·	·	–	?	?	16µM
O=C(Nc1cccc(NC(=O)c2ccccc2Cl)c1)c1cccs1	–	–	–	–	–	22µM
O=C(CSc1nncn1-c1ccccn1)Nc1cccc(Cl)c1	–	–	–	–	–	–[0.397 µM]
Cc1cc2c(c(Sc3ccccc3)n1)C(=O)OC2	–	·	–	–	–	3.2µM
CCC1CCCCN1S(=O)(=O)c1ccc2c(c1)CCN2C(=O)C1CCC1 (configuration not stated)	–	–	–	–	–	35µM
Cc1ccc(-c2nnc(C3CCN(S(=O)(=O)c4ccc(C)c(C)c4)CC3)o2)cc1	·	·	–	–	–	?
Cc1cc(Sc2nc(N)ncc2[N+](=O)[O-])ncn1	?	–	–	–	–	?
OC(c1ccc2c(c1)CN(Cc1cccn1-c1cccnc1)CCO2)C1CCCCC1 (configuration not stated)	·	·	–	·	·	·
O=C(O)c1ccc(C=Nn2c(-c3ccc(F)cc3)n[nH]c2=S)cc1	·	·	·	–	·	·
Fc1cccc(Cc2c(-c3ccccc3)nc3ccc(Br)cn23)c1	·	–	–	–	–	–
O=C1CCCN1CCCN=c1c([N+](=O)[O-])nn(-c2ccc(Cl)cc2)n1O	?	–	–	?	–	14µM
Cc1cc(NC(=O)COc2cc(F)cc(F)c2)n(-c2ccccc2)n1	·	·	·	–	·	·
COC(=O)[C@]12C[C@H](CC(=O)N3CCN(C(=O)C4CC4)CC3)C(=O)N(Cc3ccc(Cl)cc3Cl)C1=C[C@H](C1CCCC1)O[C@@H]2C	·	·	·	32µM	·	·
